Source: paper PMC4336329 (PLoS ONE, 2015)
Out of some 310,000 compounds screened, about 14,000 (4.5%) showed an effect of 50% or more. Effects have a minus sign here. The full list was thinned out, with strong results kept by preference.

molecular target: human ether-à-go-go-related gene (hERG) potassium channel (human, UniProt Q12809); assay: primary screen, population patch clamp on CHO cells stably expressing hERG; higher = less effect of the substance
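Also: peak tail current of the secondary pulse compared with the same well before compound.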

Chain of human ether-à-go-go-related gene (hERG) potassium channel (Q12809 whole entry, looked up): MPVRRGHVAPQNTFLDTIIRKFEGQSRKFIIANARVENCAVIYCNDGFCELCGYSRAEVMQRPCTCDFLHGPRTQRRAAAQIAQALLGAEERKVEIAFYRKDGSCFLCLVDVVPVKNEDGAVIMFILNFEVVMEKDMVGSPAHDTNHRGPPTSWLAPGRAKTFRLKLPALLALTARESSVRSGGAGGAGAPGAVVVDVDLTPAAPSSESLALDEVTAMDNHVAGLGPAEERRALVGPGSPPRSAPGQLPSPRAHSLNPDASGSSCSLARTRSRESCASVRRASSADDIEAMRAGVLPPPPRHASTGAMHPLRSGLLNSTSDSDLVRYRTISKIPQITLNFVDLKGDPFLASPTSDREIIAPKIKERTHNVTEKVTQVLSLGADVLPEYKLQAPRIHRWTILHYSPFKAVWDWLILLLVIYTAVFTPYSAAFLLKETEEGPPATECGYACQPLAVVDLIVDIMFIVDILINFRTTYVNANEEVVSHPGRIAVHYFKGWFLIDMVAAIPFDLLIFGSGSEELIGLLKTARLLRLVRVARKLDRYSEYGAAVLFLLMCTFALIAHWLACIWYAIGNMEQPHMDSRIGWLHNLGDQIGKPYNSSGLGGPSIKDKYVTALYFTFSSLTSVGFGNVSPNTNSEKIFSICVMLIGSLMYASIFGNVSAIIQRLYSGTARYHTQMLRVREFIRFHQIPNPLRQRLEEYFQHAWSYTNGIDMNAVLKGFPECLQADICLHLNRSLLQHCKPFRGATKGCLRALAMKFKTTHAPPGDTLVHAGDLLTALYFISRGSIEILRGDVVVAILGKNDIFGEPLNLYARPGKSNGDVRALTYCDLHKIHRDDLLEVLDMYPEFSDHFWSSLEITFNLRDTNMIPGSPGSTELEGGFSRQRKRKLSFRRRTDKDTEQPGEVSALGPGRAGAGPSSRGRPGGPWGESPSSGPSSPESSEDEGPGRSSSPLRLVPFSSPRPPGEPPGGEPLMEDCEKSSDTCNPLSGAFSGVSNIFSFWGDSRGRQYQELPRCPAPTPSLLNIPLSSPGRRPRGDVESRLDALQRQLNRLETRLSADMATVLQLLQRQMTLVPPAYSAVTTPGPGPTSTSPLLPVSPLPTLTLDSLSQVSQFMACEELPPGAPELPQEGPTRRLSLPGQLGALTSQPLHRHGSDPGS

Compound	hERG current change (%, negative = inhibition) at 10uM
NC(=O)COC(=O)c1sc2ccccc2c1Cl	24.3%
CC#CC(=O)N1CCC(CCC(=O)N(C)Cc2ccccc2)CC1	-7.72%
COc1ccc(CN2CCN(c3ncnc4scc(-c5ccc(F)cc5)c34)CC2)cc1	-65.8%
CCOC(=O)N1CCN(c2nc(-c3ccco3)cc(C(F)(F)F)n2)CC1	-3.17%
CC(=O)Nc1ccc(NC(=O)C2CC(=O)N(c3cccc(C)c3C)C2)cc1 (centres unmarked)	9.48%
CCN(CC)c1ccc(/C=C2\NC(=O)NC2=O)cc1	19.5%
O=C(NCc1ccccc1)C(c1ccco1)N(C(=O)c1cnccn1)c1ccc(F)cc1 (centres unmarked)	10.5%
CC1NC(=O)N(C)[C@@H]2NC(=O)N(C)C(c3ccc([N+](=O)[O-])cc3)[C@@H]12 (some centres unmarked)	7.29%
COc1ccccc1N1CCN(Cc2ccccc2F)CC1	-17.6%
COc1cccc(C(=O)C2CCCN(C(=O)CCc3scnc3C)C2)c1 (centres unmarked)	-12.7%
CCCC(C)NC(=O)COC(=O)c1ccc(Cl)c(S(N)(=O)=O)c1 (centres unmarked)	8.02%
Cc1cc(C)c(S(=O)(=O)NCC2CCC(C(=O)NCCCN3CCC(C)CC3)CC2)c(C)c1 (centres unmarked)	-77.2%
CCOC(=O)CSc1cc(C(F)(F)F)nc(-c2ccccn2)n1	-31.5%
O=C(c1cccn2c(=O)c3cc(Br)ccc3nc12)N1CCC2(CC1)OCCO2	-37%
CC1CCCN(CC(=O)Nc2cc(Cl)ccc2Oc2ccccc2)C1 (centres unmarked)	14.3%
Cc1ccc(N(Cc2ccccc2)C(=O)c2cccc(S(=O)(=O)N3CCOCC3)c2)cc1	-74.5%
O=C(CN1C(=O)NC2(CCCCCC2)C1=O)N1CCN(S(=O)(=O)c2ccc(Cl)cc2)CC1	-23.9%
CCCCCn1c(SCC#N)nc2cc(C(=O)NCC3CCCO3)ccc2c1=O (centres unmarked)	-52.7%
COc1cc(C(=O)O)cc(NC(=O)c2cccs2)c1OC	13%
CN1CCC(N(C)S(=O)(=O)c2ccc(NC(=O)COc3ccc(F)cc3)cc2)CC1	0.996%
O=C(c1cccnc1)N1CCN(S(=O)(=O)c2ccc3ccccc3c2)CC1	-34.9%
O=C(c1ccco1)N1CCN(S(=O)(=O)c2ccc(Br)s2)CC1	-16%

Compound	hERG current change (%, negative = inhibition) at 10uM
CCCC1=NN2C(=N)/C(=C\c3cc(C)n(-c4cc(C)cc(C)c4)c3C)C(=O)N=C2S1	-10.4%
CCc1ccc2c(CN(CC)Cc3nc4ccccc4c(=O)[nH]3)cc(=O)oc2c1	-71.6%
COC(=O)CN(c1cccc(C(C)=O)c1)S(C)(=O)=O	9.02%
CCO[C@@H]1OC(C(=O)N2CCOCC2)=C[C@H](C2CC2)[C@H]1CCCO	11.6%
Cc1ccc(N2CCN(C(=O)c3ccccc3)CC2)c(C)c1	-18.4%
Cc1ccccc1C(CC(=O)c1cccs1)C(C#N)C#N (centres unmarked)	20.2%
Cc1cc(=O)oc2cc(NC(=O)c3ccccc3Cl)ccc12	28%
CC(C)CNC(=S)N1CCC(NC(=O)c2ccco2)CC1	-65.7%
NC(=O)c1cc2n(n1)C(C(F)(F)F)CC(c1ccco1)N2 (centres unmarked)	-7.54%
O=C(CCNS(=O)(=O)c1ccccc1)Nc1ccc(Cl)cc1C(=O)c1ccccc1	-32.9%
Cc1cc(OC(C)C(=O)NCCCn2ccnc2)c2c(C)cc(=O)oc2c1 (centres unmarked)	-15.4%
CCC1CCC(N2CCN(c3ccc(F)cc3)CC2)CC1 (centres unmarked)	-52.1%
CCOc1ccccc1CN1CCN(CCCn2cccn2)CC1CCO (centres unmarked)	-57.4%
Cc1ccccc1N1CCN(CC(=O)NCc2ccc(Cl)cc2)CC1	-27%
Nc1ccccc1Nc1ccncc1[N+](=O)[O-]	20%
O=C(N/N=C/c1cccnc1)c1cccc(F)c1	2.67%
COc1ccc(NCc2nnc(SCC(=O)Nc3ccc(OC)cc3)n2C)cc1	-62.3%
Clc1ccc(CSc2nncn2-c2ccccn2)cc1	-28.7%
Cc1cccc(C(=O)NC2CCN(S(=O)(=O)c3ccccc3)CC2)c1	3.41%
COc1ccccc1CCNC(=O)CNC(=O)Cc1cccc2ccccc12	-1.6%
Cc1ccc(CNC(=O)/C=C/C(=O)O)cc1	-15.4%
CCS(=O)(=O)N1CCC(C(=O)NCCN2CCN(Cc3ccccc3)CC2)CC1	2.07%

Compound	hERG current change (%, negative = inhibition) at 10uM
Cc1ccc2cc(CN(CC3CCCO3)C(=S)Nc3ccccc3)c(=O)[nH]c2c1 (centres unmarked)	-37%
O=C(CCN1C(=O)/C(=C/c2cccs2)SC1=S)Nc1ccccc1O	13.7%
CCOc1ccc(NC(=O)C(C)Sc2nccn2C)cc1 (centres unmarked)	6.78%
COc1ccc(CN2CCCC(C(=O)c3ccc(Cl)cc3)C2)cc1Cn1cncn1 (centres unmarked)	-78%
CCOC(=O)c1cc2c(=O)n3ccccc3nc2n(C(C)C)c1=NC(=O)c1c(-c2c(F)cccc2Cl)noc1C	2.48%
OC1(c2ccc(Br)cc2)CN(c2ccccc2)C2=[N+]1CCS2.[Br-] (centres unmarked)	-19.5%
CCC(C)(C)NC(=O)c1cc(S(=O)(=O)N2CCCCC2)ccc1N1CCOCC1	-13.4%
COc1ccc(OC)c(NS(=O)(=O)c2cc(OC)ccc2OC)c1	-2.14%
COc1ccccc1NC(=O)CCS(=O)(=O)c1cc2c(cc1Cl)NC(=O)CO2	1.94%
O=C(c1ccccc1S(=O)(=O)NCc1ccccc1)N1CCCC1	-4.43%
CCOC(=O)CC(=O)Nc1ccsc1C(N)=O	15.9%
Cc1ccc(NC(=S)N(CCCN(C)C)Cc2cc3cc4c(cc3[nH]c2=O)OCO4)cc1	-41.7%
Cc1ccc(S(=O)(=O)N2CCC(c3nnc(SCCN4CCCC4)n3C)CC2)cc1	17.7%
O=C(NCc1cccnc1)c1ccc(=O)oc1	-8.85%
COc1ccc(-c2cc3c(=O)n(CC(=O)NCCCN4CCC(Cc5ccccc5)CC4)ncn3n2)cc1	-72.4%
Cc1ccccc1N1CCN(C2CCCN(C(=O)CCC(F)(F)F)C2)CC1 (centres unmarked)	-47.3%
O=C(Nc1ccccc1)N1CCCN(c2ccc(C(F)(F)F)cc2[N+](=O)[O-])CC1	-39.9%
COc1ccc(C(=O)Nc2cccc(C(=O)NCc3ccccc3)c2)cc1	4.28%
NC(=O)[C@@H]1[C@@H]2C(=O)N(c3ccc(F)cc3)C(=O)[C@@H]2[C@H]2C=Cc3ccccc3N21	14.2%
CC1CC(C)CN(CCCNC(=O)Cn2ncn3cccc3c2=O)C1 (centres unmarked)	-3.29%
C/C(=N/NC(N)=S)c1ccccc1[N+](=O)[O-]	7.13%
O=S(=O)(c1cccc(C(F)(F)F)c1)N1CCC(c2nc3ccccc3[nH]2)CC1	0.277%

Compound	hERG current change (%, negative = inhibition) at 10uM
Cc1ccc(C(=O)Nc2ccc(Cl)cc2C(=O)c2ccccc2)cc1	17.1%
CCC(C)NC(=O)N[C@@H](Cc1ccccc1)C(=O)O (some centres unmarked)	-1.98%
Cc1ccc(S(=O)(=O)N2CCN(CC(=O)N/N=C\C(Cl)=C\c3ccccc3)CC2)cc1	-48%
Cc1ccc(-c2ccc(/C=C3\SC(N4CCOCC4)=NC3=O)o2)cc1	-64.8%
O=C(CN1CCN(C(=O)c2cccc(-n3cnnn3)c2)CC1)Nc1ccccc1Cl	-90.3%
CCOc1ccc(C2=Nn3c(nnc3-c3ccccc3OC)SC2)cc1	-63.4%
Cc1cc(C)n(C(=O)c2cccc(S(=O)(=O)N3CCCC3)c2)n1	6.46%
COc1cc(Br)cc(CN2CCN(C/C=C/c3ccccc3)CC2)c1O	-32.1%
O=C(NC1CCN(C(=S)NCc2ccco2)CC1)c1ccc(F)cc1	-51.6%
CCCOc1ccc(C2=CSC3=NCCN23)cc1[N+](=O)[O-]	-73.6%
CCOC(=O)c1ccc(Nc2cc(C)nc(C)c2C(=O)OCC)cc1.Cl	-62.6%
COCCn1c(SCCCC(=O)c2ccc(Br)cc2)nnc1-c1ccncc1	-60.7%
COc1ccccc1NC(=O)N(Cc1cc2cc(OC)c(OC)cc2[nH]c1=O)CC1CCCO1 (centres unmarked)	-9.13%
Cc1cccn2c(=O)c3cc(C(=O)NC4CCCC4)n(C)c3nc12	1.13%
COc1ccc(N2CCN(CCNC(=O)Nc3ccc(C)c(Cl)c3)CC2)cc1	15.9%
Cc1ccc(Nc2nc(N)nc(CN3CCN(C)CC3)n2)cc1	-27.8%
Cn1c(O)c(C=NCCN2CCNCC2)c(=O)[nH]c1=O	13.6%
Cn1cnnc1SCC(=O)NC1CCCN(Cc2ccc(Cl)cc2)C1 (centres unmarked)	-0.412%
Cc1ccc(NC(=O)C(=O)NNC(=O)c2ccccc2C)cc1Cl	-5.32%
CC(C)CCn1c(=O)c2ccccc2n2c(CCC(=O)NC3CCN(Cc4ccccc4)CC3)nnc12	-49.6%
